This is a sample that favours compounds with a hit; in the whole collection about 1.7% have one here.
ATG4B inh – ATG4B protease inhibitors, primary screen, biochemical, fluorescence, uHTS; inhibition, % at 8.33 µM; 340,000 tested, 0.51% active; ATG4B cleavage of LC3-PLA2, NBD-HPC fluorescence, 1 h; Cysteine protease ATG4B (Homo sapiens), Q9Y4P1; in the data active = inhibition above about 40%
Rin1-Abl PPI inh – inhibitors of Rin1-Abl protein binding, primary screen, biochemical, TR-FRET | Tyrosine-protein kinase ABL1 (Homo sapiens) + Ras and Rab interactor 1 (Homo sapiens), … | inhibition, % at 7.35 µM | 360,000 tested, 0.4% active; in the data active = inhibition above about 5%, passing the limit was not always enough
SUMO1-SIM PPI – modulators of SUMO1 protein-protein interactions, primary screen, biochemical, uHTS; 360,000 tested, 0.33% active; Small ubiquitin-related modifier 1 (Homo sapiens), P63165; inhibition, % at 20 µM; SUMO1 binding to a labelled peptide, TR-FRET, 1 h; in the data active = inhibition above about 37%
Neddyl block – inhibitors of cullin neddylation, primary screen, biochemical, TR-FRET, uHTS, NAE and Ubc12. inhibition, % at 25 µM. 360,000 tested, 0.58% active. AID 651699, 2012; in the data active = inhibition above about 36%
Target sequence (P61081 whole entry, looked up): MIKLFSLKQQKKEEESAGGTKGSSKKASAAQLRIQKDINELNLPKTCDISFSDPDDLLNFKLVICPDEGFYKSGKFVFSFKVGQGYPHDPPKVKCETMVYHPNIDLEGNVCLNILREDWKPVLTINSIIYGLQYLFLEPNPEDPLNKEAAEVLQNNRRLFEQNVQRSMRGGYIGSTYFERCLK
Target sequence (Q13564 whole entry, looked up): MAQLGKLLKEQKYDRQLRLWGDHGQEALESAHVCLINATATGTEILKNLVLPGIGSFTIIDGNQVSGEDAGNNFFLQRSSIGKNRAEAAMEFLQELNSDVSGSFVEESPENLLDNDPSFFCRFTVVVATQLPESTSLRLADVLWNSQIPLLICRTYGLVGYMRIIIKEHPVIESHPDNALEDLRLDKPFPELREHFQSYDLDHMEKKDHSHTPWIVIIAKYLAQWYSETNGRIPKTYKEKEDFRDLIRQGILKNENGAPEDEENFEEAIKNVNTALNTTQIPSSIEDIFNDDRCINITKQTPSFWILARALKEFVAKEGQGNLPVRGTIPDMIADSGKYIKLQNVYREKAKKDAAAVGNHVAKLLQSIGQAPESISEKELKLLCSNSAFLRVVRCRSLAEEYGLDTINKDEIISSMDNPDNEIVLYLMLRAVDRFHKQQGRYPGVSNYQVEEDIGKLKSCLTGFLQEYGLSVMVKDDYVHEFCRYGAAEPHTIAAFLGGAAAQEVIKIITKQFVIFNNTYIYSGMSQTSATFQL
Hits are given with their value.

Results for CC(=O)Nc1cccc(-c2ccnc3c2CC(C)(C(=O)NCc2cccc(Cl)c2)O3)c1 (centres undefined) ?
Rin1-Abl PPI inh: inactive; SUMO1-SIM PPI: inactive; Neddyl block: inactive

Results for Cc1nc2c(C(=O)NCc3ccccc3)c[nH]n2c(=O)c1Cl ?
ATG4B inh: inactive; Rin1-Abl PPI inh: inactive; SUMO1-SIM PPI: inactive; Neddyl block: inactive

Results for CCCCNc1c(CCc2ccccc2)nc2nc(C)cc(C)n12 ?
SUMO1-SIM PPI: inactive; Neddyl block: inactive

How did CC(C)c1ccc(S(=O)(=O)/N=C2/C=C(Sc3ncn[nH]3)C(=O)c3ccccc32)cc1 do in these assays?
ATG4B inh: inactive; Rin1-Abl PPI inh: 7.7; SUMO1-SIM PPI: 91.7; Neddyl block: inactive

Results for CCCCOc1ccc(C(=O)NCC(=O)N2CCN(C/C=C/c3ccccc3)CC2)cc1 ?
Rin1-Abl PPI inh: inactive; SUMO1-SIM PPI: inactive; Neddyl block: inactive

Results for CC(C)n1c(CNC(=O)c2ccccc2F)nnc1SCC(=O)NC1CCCCC1 ?
ATG4B inh: inactive; Rin1-Abl PPI inh: inactive; SUMO1-SIM PPI: inactive; Neddyl block: inactive

What do the screens show for `COc1ccc(C2NC(=S)NC(C)=C2C(=O)Nc2ccccn2)cc1` (centres undefined)?
ATG4B inh: inactive; Rin1-Abl PPI inh: inactive; SUMO1-SIM PPI: 57; Neddyl block: inactive

What do the screens show for `CC(=O)NC(c1cccs1)c1cc([N+](=O)[O-])c2cccnc2c1O` (centres undefined)?
ATG4B inh: inactive; Rin1-Abl PPI inh: 17; SUMO1-SIM PPI: inactive; Neddyl block: inactive

Results for O=c1[nH]c(CN2CCCCC2)ccc1O ?
Rin1-Abl PPI inh: 18; SUMO1-SIM PPI: inactive; Neddyl block: inactive

What do the screens show for `O=C1C(=Cc2cn(-c3ccccc3)nc2-c2ccc(OCc3ccccc3F)cc2)SC(=S)N1CCS(=O)(=O)O`?
Rin1-Abl PPI inh: inactive; SUMO1-SIM PPI: 88; Neddyl block: inactive

How did COc1ccc(Cc2nnc(NN)[nH]c2=O)cc1OC do in these assays?
ATG4B inh: inactive; Rin1-Abl PPI inh: inactive; SUMO1-SIM PPI: inactive; Neddyl block: inactive

Results for COc1ccccc1Nc1nn2c(=O)c3ccc(C(=O)N4CCCCC4)cc3nc2s1 ?
ATG4B inh: inactive; Rin1-Abl PPI inh: inactive; SUMO1-SIM PPI: inactive; Neddyl block: inactive

How did CSc1cccc2sc(NC(=O)C3=COCCO3)nc12 do in these assays?
ATG4B inh: inactive; Rin1-Abl PPI inh: inactive; SUMO1-SIM PPI: inactive; Neddyl block: 52

Results for CCCCn1c(N)c(N(CCOC)C(=O)CC2CCCCC2)c(=O)[nH]c1=O ?
ATG4B inh: inactive; Rin1-Abl PPI inh: inactive; SUMO1-SIM PPI: inactive; Neddyl block: inactive

How did Cc1cc(C)n2nc(-c3ccc(F)cc3)cc2n1 do in these assays?
Rin1-Abl PPI inh: inactive; SUMO1-SIM PPI: inactive; Neddyl block: inactive

What do the screens show for `O=C(CSc1ccc2ccccc2n1)Nc1nsc(-c2ccc(Cl)cc2)n1`?
ATG4B inh: inactive; Rin1-Abl PPI inh: inactive; SUMO1-SIM PPI: 43; Neddyl block: inactive

Results for COc1ccc(-c2cc(C(=O)Nc3cc(C)n(Cc4ccc(Cl)cc4)n3)no2)cc1OC ?
ATG4B inh: inactive; Rin1-Abl PPI inh: inactive; SUMO1-SIM PPI: inactive; Neddyl block: 47

How did CCC(c1nnnn1-c1ccc2c(c1)OCCO2)N1CCc2ccccc2C1 (centres undefined) do in these assays?
SUMO1-SIM PPI: inactive; Neddyl block: inactive

Results for O=c1[nH]cnc2c1ncn2-c1ccc(Cl)cc1 ?
ATG4B inh: inactive; Rin1-Abl PPI inh: inactive; SUMO1-SIM PPI: inactive; Neddyl block: inactive

What do the screens show for `NC(C(=O)O)C1ON=C(Cl)C1O` (centres undefined)?
ATG4B inh: inactive; Rin1-Abl PPI inh: inactive; SUMO1-SIM PPI: inactive; Neddyl block: inactive

How did CCCCn1c(O)c2n(c1=O)Cc1ccccc1N=C2c1ccc(C)cc1 do in these assays?
Rin1-Abl PPI inh: inactive; SUMO1-SIM PPI: inactive; Neddyl block: inactive

How did COc1ccc2cc3c(N)nn(C(=O)c4cccc([N+](=O)[O-])c4)c3nc2c1 do in these assays?
ATG4B inh: inactive; Rin1-Abl PPI inh: inactive; SUMO1-SIM PPI: 52.7; Neddyl block: inactive

What do the screens show for `COCCCNC(=O)/C(C#N)=C/c1ccc(OCC(=O)O)c(OC)c1`?
ATG4B inh: inactive; Rin1-Abl PPI inh: inactive; SUMO1-SIM PPI: inactive; Neddyl block: inactive

Results for COCCCNC(=O)c1ccc2nc([C@@H]3O[C@H](CO)[C@H](O)[C@H](O)[C@H]3O)[nH]c2c1 ?
Rin1-Abl PPI inh: inactive; SUMO1-SIM PPI: inactive; Neddyl block: inactive

What do the screens show for `O=C(c1cccc(Cl)c1)N1CCN(c2ccc(N3CCOCC3)nn2)CC1`?
ATG4B inh: inactive; Rin1-Abl PPI inh: inactive; SUMO1-SIM PPI: inactive; Neddyl block: 57

What do the screens show for `O=C(c1cccc([N+](=O)[O-])c1)N1CCN(c2ccc(N3CCOCC3)nn2)CC1`?
ATG4B inh: inactive; Rin1-Abl PPI inh: inactive; SUMO1-SIM PPI: inactive; Neddyl block: inactive

What do the screens show for `O=C(NCc1ccccc1)C(c1ccc(-c2ccccc2)cc1)N1CCN(c2ccccc2F)CC1` (centres undefined)?
SUMO1-SIM PPI: inactive; Neddyl block: inactive

How did Cc1ccc(NC2=C/C(=N/S(=O)(=O)c3cccs3)c3ccccc3C2=O)cc1 do in these assays?
ATG4B inh: inactive; Rin1-Abl PPI inh: inactive; SUMO1-SIM PPI: inactive; Neddyl block: inactive

Results for O=C1C(=C(O)c2ccccc2)C(=O)c2ccccc21 ?
ATG4B inh: inactive; Rin1-Abl PPI inh: 12.5; SUMO1-SIM PPI: inactive; Neddyl block: inactive

How did COc1cc(/C=N/NC(=O)c2cc3c(ccc4ccccc43)o2)cc(OC)c1O do in these assays?
Rin1-Abl PPI inh: inactive; SUMO1-SIM PPI: inactive; Neddyl block: 42

How did CCC(=O)OC1(C)C(=O)C2=COC(c3ccc(OC)cc3)=CC2=C(Br)C1=O (centres undefined) do in these assays?
ATG4B inh: inactive; Rin1-Abl PPI inh: inactive; SUMO1-SIM PPI: 49.9; Neddyl block: inactive

Results for O=C(Nc1cccc([N+](=O)[O-])c1)c1cccc(C(=O)Nc2cccc([N+](=O)[O-])c2)c1 ?
ATG4B inh: inactive; Rin1-Abl PPI inh: inactive; SUMO1-SIM PPI: 70.0; Neddyl block: inactive

What do the screens show for `CCC(=O)N1N=C(c2cccs2)CC1c1ccc(C)cc1` (centres undefined)?
ATG4B inh: inactive; Rin1-Abl PPI inh: inactive; SUMO1-SIM PPI: inactive; Neddyl block: 52

Screens deposited in PubChem by several laboratories.
